Values joined by “and” are separate entries in the source; they are usually repeats but may differ in a detail not shown here. Equal entries are not always repeated. The campaign covered roughly 16,000 compounds. About 2,600 (16%) were called active. Roughly 20% stayed inconclusive and do not appear here. The call rests on the fitted dose curve; in most records, active means well fitted curve in the direction sought with a large enough effect; inconclusive means small, poorly fitted or top-dose-only effect, or effect the other way; inactive means no such curve, though single readings can be large or run the other way. A selection follows. A structure can be active in one record and inactive in another.
Each molecule was assayed against Cytochrome P450 2D6 (Homo sapiens) (UniProt P10635) (assay: Cytochrome panel assay with activity outcomes). Conditions: recombinant CYP, pro-luciferin dealkylation, luminescence, p450-cyp2d6; series mostly up to 57.1 µM.
On the % scale 0 is the no-effect control and ±100 the full control effect.

Cytochrome P450 2D6 (Homo sapiens), sequence (P10635 whole entry, looked up): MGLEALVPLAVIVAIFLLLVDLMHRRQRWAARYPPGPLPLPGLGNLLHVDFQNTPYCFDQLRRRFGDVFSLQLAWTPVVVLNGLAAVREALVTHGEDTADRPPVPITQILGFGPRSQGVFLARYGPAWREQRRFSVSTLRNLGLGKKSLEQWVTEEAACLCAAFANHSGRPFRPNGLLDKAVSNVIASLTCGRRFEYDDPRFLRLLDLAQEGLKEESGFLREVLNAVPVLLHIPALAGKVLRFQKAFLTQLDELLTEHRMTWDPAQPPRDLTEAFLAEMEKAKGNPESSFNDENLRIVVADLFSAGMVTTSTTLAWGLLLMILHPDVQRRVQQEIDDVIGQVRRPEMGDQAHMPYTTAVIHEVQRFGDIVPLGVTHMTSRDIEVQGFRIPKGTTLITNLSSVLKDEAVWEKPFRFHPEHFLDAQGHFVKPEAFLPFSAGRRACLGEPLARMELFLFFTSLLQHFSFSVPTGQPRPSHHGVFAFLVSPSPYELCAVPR

SMILES | AC50 | activity, negative = inhibition
O=c1[nH][nH]c(C(F)(F)F)c1C=Nc1ccccc1Cl | inactive | –
COc1ccc(C(=O)/C=C2/c3ccccc3CC(C)(C)N2C)cc1 | 0.282 µM (active) | –
COc1cccc(C=NC=Nc2cccc(OC)c2)c1 | inactive | –
CCCn1nc(NC(=O)CC(C)C)c2cc3ccccc3nc21 | inactive | –
Cc1ncsc1C(=O)N1N=C2/C(=C/c3ccccc3)CCCC2C1c1ccccc1 (configuration not stated) | inactive | –
CCN(CC)c1ccc(/C=C/c2nc3ccccc3s2)cc1 | 28.2 µM (active) | –
Cc1ccc(C)c(NC(=S)N(CCc2nc3cc(C)c(C)cc3[nH]2)Cc2cccnc2)c1 | 1 µM (active) | –
CC(=O)N[C@@H](Cc1c[nH]c2ccccc12)C(=O)OCc1cc(C(F)(F)F)cc(C(F)(F)F)c1 | inactive | –
O=S(=O)(c1ccccc1)N1CCC2(CCN(c3ncccn3)CC2)CC1 | inactive | –
C=CCN(CC=C)CC(O)Cn1c2ccccc2c2ccccc21 (configuration not stated) | 0.224 µM (active) | –
NC(=O)CN1CCOCCOCCOCCOCCOCC1 | inactive | –
CS(=O)(=O)c1ccccc1-c1nc(-c2cc(C(F)(F)F)cc(C(F)(F)F)c2)no1 | inactive | –
Cc1c(C)c2c(c(C)c1O)CC[C@@](C)(C(=O)O)O2 | – | 0.454% [at 25.6 µM] (inactive)
O=C(c1cc(C(F)(F)F)cc(C(F)(F)F)c1)N1CCC2(CCCN(Cc3nccs3)C2)CC1 | inactive | –
CCOC(=O)CSc1nnc(CNC(=O)c2ccc(OC)cc2)n1C1CCCCC1 | inactive | –
O=C(Nc1ccccc1N1CCOCC1)c1cnccn1 | inactive | –
CCCCSc1nnc(-c2cc3c(C(F)(F)F)nn(C)c3s2)n1C | inactive | –
COC(=O)[C@H](CCSC)NC(=O)C/C=C\[C@@H](C)CO | – | 4.64% [at 11.4 µM] (inactive)
O=C(O)c1ccccc1OP(=O)(O)O | inactive | –
COC(=O)C1=C(C)NC(C)=C(C(=O)OC(C)C)C1c1cccc2nonc12 (configuration not stated) | inactive | –
COc1ccc2nc(NC(C)=O)sc2c1 | inactive | –
CN(CCCNC(=O)C1CCN(S(=O)(=O)c2cccc3nsnc23)CC1)Cc1ccccc1 | 5.01 µM (active) | –
CCN1CCC[C@H]1CNC(=O)c1cc(S(N)(=O)=O)ccc1OC | inactive | –
CC(C)(SCc1ccccc1)[C@H](N)C(=O)O | – | 1.44% [at 11.4 µM] (inactive)
C[C@H](N)CCCC(C)(C)O | inactive | –
CS(=O)(=O)N1CCC[C@@]2(CCN(C(c3ccccc3)c3ccccc3)C2)C1 | 3.98 µM (active) | –

SMILES | AC50 | activity, negative = inhibition
CN(C)CCCNC(=O)c1cc2c3ccccc3n(C)c2s1 | inactive | –
O=C(Nc1ccccc1)N[C@H]1C[C@H](C(=O)O)Nc2cc(Cl)cc(Cl)c21 | 12.6 µM (active) | –
CSc1nsc(SC)c1C(=O)Nc1ccc(C)cc1 | 10 µM (active) | –
Cc1[nH]n(C(C)(C)C)c(=O)c1Sc1ccc(Cl)cc1 | inactive | –
O=C(/C=C/c1ccc(Cl)cc1)NCCSc1ccccc1 | inactive | –
COc1cccc(CNCc2ccc(SC)cc2)c1OC | 3.16 µM (active) | –
CCCCn1c(SCC(N)=O)nc2ccc(N3CCOCC3)cc2c1=O | inactive | –
O=P(O)(CCP(=O)(O)c1ccccc1)c1ccccc1 | – | 0.684% [at 11.4 µM] (inactive)
CCOC(=O)CCCNC(=O)c1cncc(Br)c1 | inactive | –
CC(C)(C)CC(=O)NC(=S)Nc1ccccc1C(F)(F)F | inactive | –
O=C(O)CCC(=O)N1CCc2cc(S(=O)(=O)N3CCCCC3)ccc21 | inactive | –
COCCNC(=O)c1ccc2c(c1)nc(C)n2-c1cc(OC)c(OC)c(OC)c1 | inactive | –
Cn1cnc([N+](=O)[O-])c1SCC(=O)O | – | -1.18% [at 11.4 µM] (inactive)
CCc1ccccc1NC(=O)c1nnn(CC(=O)Nc2ccccc2C)c1N | inactive | –
Cc1ccc(C(=O)Nc2ccccc2Oc2ccccc2)cc1[N+](=O)[O-] | inactive | –
N=c1sc2ccccc2n1CCS (tested in a mixture with another compound) | 0.316 µM (active) | –
Cc1ccc(S(=O)(=O)Oc2cc(S(=O)(=O)O)cc3cc(S(=O)(=O)O)cc(N)c23)cc1 | – | 8.03% [at 11.4 µM] (inactive)
CCCCOc1ccccc1N | inactive | –
O=c1cnc2cnc(Nc3ccccc3)nc2n1CCc1ccccc1 | inactive | –
CN[C@@H]1[C@H](O[C@@H]2O[C@H](CO)[C@@H](N)[C@H](O)[C@@H]2O)O[C@H]2C[C@@H](N)[C@@H](O[C@H]3[C@@H](O)[C@H](O)[C@H](N)C[C@@H]3N)O[C@H]2[C@H]1O | – | 5.28% [at 25.6 µM] (inactive)
CCCNC(=O)CC(NS(=O)(=O)c1ccc(Cl)cc1)c1ccco1 (configuration not stated) | 1.41 µM (active) | –
NCCCCCc1nnc(SCc2ccccc2Cl)o1 | 11.2 µM (active) | –
CNCCc1ccccn1 | – | 7.33% [at 25.6 µM] (inactive)
COc1cccc(-c2cc(C(F)(F)F)n3ncc(S(=O)(=O)c4ccccc4)c3n2)c1 | inactive | –
C=CC[C@@H]1C=C[C@H](O/N=C\[C@@H](C)[C@H](OCc2ccccc2)C(C)C)[C@H](CO)O1 | – | -3.33% [at 11.4 µM] (inactive)
Cc1c(-c2ccc(O)cc2)nn(-c2ccc(O)cc2)c1-c1ccc(OCCN2CCCCC2)cc1 | inactive | –

SMILES | AC50 | activity, negative = inhibition
COC(=O)c1ccccc1OCC(=O)N1CCN(c2ccc(OC)cc2)CC1 | inactive | –
CCCCCCC/C=C\CCCCCCCCC(=O)O | inactive | –
CCOC(=O)N1CCN(C(=O)CNCc2cccs2)CC1 | 3.98 µM (active) | –
CCN(C(=O)CSc1nc2cc(C(=O)OC)ccc2c(=O)n1Cc1ccco1)c1cccc(C)c1 | inactive | –
O=C1CCCc2ccccc2N1Cc1cccc(Cl)c1 | inactive | –
CS(=O)(=O)N1CCC2(CCN(C(=O)Nc3cccc(C#N)c3)CC2)CC1 | inactive | –
COc1ccccc1CC(=O)O/N=C(\N)c1cccc([N+](=O)[O-])c1 | inactive | –
Cn1cccc1C(=O)N1CCC2(CCN(C(=O)Nc3cccc(F)c3)CC2)CC1 | inactive | –
CCOC(=O)c1nc(N)sc1C(=O)OCC | inactive | –
CC1=NS(=O)(=O)c2cc(Cl)ccc2N1 | inactive and 7.94 µM (active) | –
COc1cc(=O)n(C)c2c(OC[C@@H](O)C(C)(C)O)cccc12 | inactive | –
COCC(=O)N1CCC2(CC1)CN(Cc1ccc(C#N)cc1)C2 | inactive | –
Cc1nc(-c2cccnc2)sc1C(=O)Nc1ccc(F)cc1F | inactive | –
Cc1ccc(NS(=O)(=O)c2ccc(OCC(=O)Nc3cccc([N+](=O)[O-])c3)c(C)c2)cc1 | inactive | –
CN(C)c1ccc(-c2ccc3ncnc(N(C)C)c3c2)cc1 | inactive | –
c1csc(CNc2ccnc(-c3ccc4c(c3)OCO4)n2)c1 | 0.501 µM (active) | –
COC(=O)C1=C(CSc2nncn2C)NC(=O)NC1c1ccc(F)cc1 (configuration not stated) | inactive | –
Cc1ccc(C(=O)C2CCNCC2)cc1 | 1.41 µM (active) | –
CCOC(=O)CC(NC(=O)c1ccc(C)cc1)c1ccc(C)cc1 (configuration not stated) | inactive | –
N[C@@H](Cc1ccnnc1)C(=O)O | – | -0.458% [at 11.4 µM] (inactive)
Clc1ccccc1-c1nc(NC2CCNCC2)c2ccccc2n1 | inactive | –
CC(C)Cn1c(SCC(=O)c2c(N)n(C)c(=O)n(C)c2=O)nc2ccccc21 | inactive | –
CCCCCC(=O)N1CC2(CC(c3cccc(NC(=O)c4ccccc4)c3)=NO2)C[C@@H]1C(N)=O (some centres not stated) | inactive | –
COc1ccc(OCCSc2ncn[nH]2)cc1 | inactive | –
O=C(NC1CCCCC1)c1sc(=S)n2c1[nH]c(=O)c1ccccc12 | inactive | –
COc1cnc(NS(=O)(=O)c2ccc(N)cc2)nc1 | – | 5.47% [at 25.6 µM] (inactive)

SMILES | AC50 | activity, negative = inhibition
COc1ccc(NC(=O)c2ccc(C(=O)c3cc(OC)ccc3OC)cc2)cc1 | inactive | –
CC(=O)OC[C@@H]1O[C@H](C/C=N\O[C@@H](C)CN2CCCCc3nc(C)c(C)cc32)C=C[C@@H]1OC(C)=O | 3.16 µM (active) | –
O=C(COc1ccc(Cl)cc1)NCCC1=CCCCC1 | inactive | –
CCN(CC)c1ccc(N2C(=O)/C(=C\c3cccnc3)SC2=S)cc1 | inactive | –
NC(=O)NCc1ccc(Cl)cc1 | inactive | –
COc1ccc(C/C(N)=N/OC(=O)Cc2ccccc2)cc1OC | inactive | –
CC(=O)OC[C@H]1O[C@@H](ON=C(C)C)[C@H](OC(C)=O)[C@@H](OC(C)=O)[C@H]1OC(C)=O | 3.16 µM (active) | –
CN(C)S(=O)(=O)c1nc(Cl)c2[nH]cnc2n1 | – | 9.4% [at 11.4 µM] (inactive)
Cc1ccc(NC(=O)C(=O)NCc2ccc(/C=C(/C#N)C(=O)NCc3cccnc3)o2)cc1 | inactive | –
CN(C)CCCNc1c(C(=O)O)cnc2c1cnn2C | inactive | –
O=C(NCCCc1ccccc1)c1cccs1 | inactive | –
CCOC(=O)C1CCCN(c2ncnc3c2cnn3-c2ccc(Cl)cc2)C1 (configuration not stated) | inactive | –
CCC(=O)[C@@]1(C)[C@H](C)C[C@@H]2[C@@H]3CCC4=CC(=O)C=C[C@@]4(C)[C@H]3[C@H](O)C[C@]21C | – | 3.11% [at 25.6 µM] (inactive)
CN(C)c1ncc2nc(-c3ccccc3)c(=O)n(C)c2n1 | inactive | –
Clc1ccc(Cc2nc(-c3cccnc3)no2)cc1 | 1.78 µM (active) | –
OC(COCc1ccccc1)Cn1cnc2ccccc21 (configuration not stated) | 14.1 µM (active) | –
CCn1c(SCc2ccc(Cl)cc2Cl)nc2nc3c(cc2c1=O)CCCC3 | 1.26 µM (active) | –
C[C@@H](CN1CCC(Cc2ccccc2)CC1)[C@@H](O)c1ccc(O)cc1 | inactive | –
O=C(Nc1cccc(-c2nc3ncccc3o2)c1)c1sc2cc(Cl)ccc2c1Cl | inactive | –
Cc1ccc(SCCNC(=O)c2ccc(C)c(S(=O)(=O)Nc3ccccc3C)c2)cc1 | 7.94 µM (active) | –
CC(Oc1ccc(O)cc1)(P(=O)(O)O)P(=O)(O)O | inactive | –
CCOC(=O)c1[nH]c2cc(OC)c(OC)cc2c1NC(=O)c1ccc2c(c1)OCO2 | inactive | –
O=C(O)/C(=C\c1ccccc1)c1ccccc1 | – | -2.29% [at 11.4 µM] (inactive)
CC(=O)NC1=NC(=O)C(C)S1 (configuration not stated) | inactive | –

Reference: PubChem BioAssay AID1851 (National Center for Advancing Translational Sciences (NCATS), 2009)
